# The whole screen tested about 53,000 sequences, of which about 3,700 (7%) were called active. The sample as a whole holds a higher share of actives than the screen did. Values without a mark were called inactive.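 How the source made its calls: active means gene knockdowns whose robust z-score for IL-1 alpha signal is at least 2 or at most -2, so actives lie on both sides; inactive means the rest.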
# Test: Components of the Cytosolic LPS Sensing Pathway: Gene Identification via Genome-wide siRNA Screen;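 further: robust z of the log signal after scaling to non-targeting control siRNA wells of the plate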
# Conditions: RAW264.7 macrophages, IL-1a HTRF, actives lie on both sides, screened at 100 nM (by protocol), cells primed 5 h with Pam3CSK4 first
# Summary of the method: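 IL-1a HTRF of supernatants after 24 hour LipidA transfection of Pam3CSK4-primed (5 hours) RAW264.7 cells, 48h post-siRNA transfection (100 nM). Scores: percent of plate negative-control median, then log-based robust z-score.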
row,Sequence,z-score
1,GGCUGAGUUAUUUGUGACATT against Syt13,-1.41
2,GGCCCAACAAUACCUGCUGTT against Rgs17,-1.5
3,GGUUUAUAUCCGUACACCUTT against Sp2,1.97
4,GCUGGAUGGAGGCAAAGCATT against C1ql1,-1.38
5,GCUGUUCCUCUUUCUUUCUTT against Olfr522,0.315
6,CCUUCUAGAGUACAUCAUATT against Prl7d1,0.298
7,GGAGAUUGAACAGUCAAACTT against Pex5,3.01 (active)
8,GGCAACCUGCUGGUAAUCATT against Adrb3,3.53 (active)
9,GGCCAUUACCCAUGAGACUTT against Cd63,0.997
10,CGGUUAGACAGUGCACCAATT against Dnm1,0.4
11,GGCUCAAAGUUUUCAGAGATT against Kctd14,-0.0155
12,GGUCUCUCGGACUUUUUCCTT against Adipor1,-0.765
13,GGAUUAAUGUUUCCUGACUTT against Mturn,0.704
14,GGGAUUCACUCUUCUUUAGTT against Sebox,1.97
15,GGAAUAUCCCAACAUCUGUTT against Upp1,-0.899
16,GCUCAAAGUUUGAACUGGCTT against Atxn2l,0.153
17,CCUCCUAUUUGCUUCAUUUTT against Cytip,-1.32
18,GCUUCAACCCGGUCACACUTT against Kif6,2.81 (active)
19,GGAAAACCAGCUAAUUAUCTT against Ptger3,-0.23
20,GGUAGACUGUGAAAAUGACTT against Ldlr,-0.6
21,GGAAGAACAGGAAGAAGUGTT against Pank1,1.02
22,GCGUCAAAAUUAUCCGAAATT against Trnau1ap,0.124

row,Sequence,z-score
1,GCCGAUUCUCAUAUUUGACTT against Exo1,-0.742
2,GGAGCUUCAAGGUCUGUCGTT against Tmc6,-2.65 (active)
3,GGAUGUGGAGUCACUGAUGTT against Ccdc91,-0.863
4,CCAAGUGGGAUUUGCCAACTT against Ifi47,-1.68
5,GCUCAGUAAUCUGAGGCCATT against Lox,-2.03 (active)
6,GGAGAAGAUGAUUAAGACCTT against Anp32b,0.51
7,GGAAGACUUUGGCUUUGAATT against Tfpt,-0.165
8,GCAGAGACUCCAAAGCUCATT against Chd4,-2 (active)
9,GGUGGUGUUAAAAUAUACUTT against Gnl3,3.07 (active)
10,GGGCACAAUUCAAAACUUATT against Pgm2,1.42
11,CUAGAUGCACAGAAUAGCATT against Prm1,-1.83
12,GGUCACCUUAUAAUUGCCCTT against Btd,-2.83 (active)
13,GGAGGACAACAAGUACUGCTT against Smap1,-1.08
14,GGUCAAAGAUGCUAUAAAATT against Olfr993,-0.843
15,GGCUGGCAUCACCAUCAAATT against Kit,0.429
16,CGAGAAUAUGUGAGAGCUUTT against Dcaf13,-0.793
17,GGAAGAUUUCACAUCUCAGTT against Pdia5,-0.528
18,GGGAAAAUUCCAGAAUUGUTT against Serpinb9c,-1.37
19,GCAAUGAGUACUAUCAUACTT against Gnal,-2.71 (active)
20,GGACGUAACAAAAUGUUCUTT against P2ry12,0.578
21,GGAGAACAUGGAGACUAUUTT against Ramp1,-0.756
22,GCUGCACAAGUGCAUUUUUTT against Srp14,-1.34

row,Sequence,z-score
1,GGUUGCAUCACAGCGUAUATT against Phlpp1,0.759
2,CCGCGUCUUGCUAUGGAAGTT against Baiap2l2,0.79
3,GGUUUUUCUUCUGCUGGUGTT against Olfr1256,1.64
4,CGCAGGACGAUUAUGACGUTT against Pcdhb12,0.753
5,GGGACAACAUGGAUUCAAGTT against Sult1c2,0.685
6,GGCUUAACAGAGAAACACCTT against Lrrc49,0.563
7,GGCUCUUUCAACGUAAAUUTT against Fan1,-2.72 (active)
8,CGGUAUAUAGAUCACUUCUTT against Olfr56,0.276
9,GGGUUCUGGGAAGGUAUAUTT against Olfr705,-2.54 (active)
10,GCAGAAGCGUGGCAUUGUATT against Ins2,0.5
11,CCGGAAGCUAUUGACCAUUTT against Tmem11,3.21 (active)
12,GGUUAUUUUGGCUAUAAGATT against Traf3,-4 (active)
13,GGUGAAAGAGAAGACUGAATT against Aimp1,-0.418
14,GGAAGAGGUUCAGAACAGATT against Spaca1,1.19
15,CCUGCUCAAACUUUUGUGGTT against Ephx4,0.928
16,GGAAGAGUUGGAAAUUUACTT against Gdpd3,-0.166
17,GUAGAGUGAUGAGAGGCCUTT against Vmn1r-ps8,-0.475
18,GGAAUAAAACUUCUGAGAATT against Oog1,-1.66
19,GGAGUAGCAAAGAACUGCUTT against Arpc4,-0.762
20,GGAGGAAUACAAAUUCAAGTT against Vamp5,1.37
21,GGACACUUCCAAGUAUUGGTT against Tns1,-2.11 (active)
22,GGACCUUUUUUGUUCAAAATT against Rasd1,0.157

row,Sequence,z-score
1,GGGCUUCUUUGACCUCAUCTT against Kdelr1,-2.71 (active)
2,GGAGGAUCACCCAUCAAAUTT against Oxct1,-0.083
3,CGGCUCGUACACAUGUGAATT against Creld2,0.199
4,GGACAGCUGGCUUCUAAAUTT against Lmntd1,0.137
5,GGAAAAGGAAACCCAGAGCTT against Tdg,-2.4 (active)
6,GGAAUACAUCGAGUAUCUCTT against Xab2,-1.43
7,GCUACCUGCGACAAGAAAUTT against Defb23,-0.79
8,GGCUUGUUCAAGAGAAGAUTT against Slc25a41,0.177
9,GGGCUAAUUGUGAACAUUUTT against Slc7a1,3.35 (active)
10,GGGUAAGCCAAGAAGAAGUTT against Rgs4,-1.01
11,GGGCUAAUAUACAGAAAUATT against Rrm2b,-0.126
12,GGGAGUUCAACUUGAUGUATT against Irf6,-1.45
13,CCAUUUCUUUCAGUGGCUGTT against Olfr48,-0.47
14,CCGAAGUCAACUAAACUUATT against Rmc1,0.732
15,GCUCUUCAUAACUCUUGCUTT against Olfr1392,-0.288
16,CCAUAUAACUGCCAAUAAUTT against Ankrd7,-2.02 (active)
17,GCUACUUCAUGGAAUCUUCTT against Mrgprb8,-0.668
18,GGCUCUUCACUCAUGUAUGTT against Olfr703,-0.931
19,GGCAUGUUGAUGGGAAUUUTT against Srp9,0.536
20,GCCAAUAAAGUCGGUGAAATT against H2aj,-0.244
21,GGAUACGAUUGAACGGCUGTT against Rac3,-0.566
22,GGUCAUUAGUUAUUCCUACTT against Olfr600,-1.33

row,Sequence,z-score
1,CCAUUACAUCCAUUUGAUUTT against Cfap206,0.328
2,GGCCUUGAUUCAAUUCAACTT against Tgm6,0.812
3,GGUACUCUGUGGAUAUCCCTT against Rpl27,-0.224
4,GGAUGUGGUGGUAUUAGACTT against Phykpl,2.5 (active)
5,GGUUUUUGCUGAGUCUUGCTT against Olfr299,0.00611
6,GGCAUAUACACAAUUGAUATT against Arsk,-1.27
7,CCUUAUAAUUGACACUGAUTT against Toe1,0.312
8,GGCAUCUUUUGAAACAAUATT against Ubxn8,-1.04
9,GCCCAUCAGAUGGCAAGAUTT against Pisd,1.09
10,CCCAAAAACGUGACAUCUUTT against Inppl1,0.901
11,GGGAUUAUACUAAUCCAACTT against Wdr45,1.24
12,CCAAUUUUCAAGAUCGGUCTT against Pakap,0.347
13,GGCAGCAGCAAGUUUCUUCTT against Rbm38,-2.31 (active)
14,GGGAUGCUGUCUUCUGUCATT against Prex1,-3.39 (active)
15,GCUUGCACUGGACUCAACUTT against Pax4,-2.76 (active)
16,GGAGAUCGAAAAGAAUUUCTT against Mx2,1.17
17,CCAACUUUCUCUUAGGAAATT against Igfl3,-0.487
18,GGGCAAUUCUAUCAAAGAGTT against Gps1,-2.14 (active)
19,GGACAUGAUGAUGAUGAUGTT against Gldn,-1.8
20,GGUAGCCAUAUCUAACAGCTT against Scd1,-2.02 (active)
21,GGAGGUAUGGCGGUGAUUATT against Krt77,0.718

# — PubChem BioAssay AID1508600 (Functional Genomics Laboratory (NCATS/FGL), 2020)
